DT40 TDP1 CPT: growth inhibition of DT40 Tdp1-/-;hTDP1 cells with camptothecin (screen for TDP1 inhibitors) | chicken DT40 Tdp1-/-;hTDP1 cells + 20 nM CPT, ATP luminescence, 48 h | Potency, µM (titrated, usually from 46.2 µM), inactives show at the highest dose activity change, negative = growth inhibition, actives largely listed as inhibitors | hit rate 12% among 420,000; further: potency means the concentration at half of the fitted maximal effect; nearly all actives have a fitted effect of over 55% in size
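Cell growth measured by CellTiter-Glo luminescence after a minimum 48 h, 37 C compound exposure with 20 nM CPT in Tdp1-knockout DT40 cells stably expressing hTDP1, seeded 400/well; qHTS titration format.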
uPA generation: inhibitors of cell surface uPA generation; cell surface uPA generation assay, qHTS; Potency, µM (highest dose often 38.3 µM), for the others: at the highest dose activity change, negative = inhibition, usual class: inhibitors; hit rate 0.31% among 330,000; AID 540303; active means well fitted inhibition curve with a large enough effect; inconclusive means small, poorly fitted or top-dose-only effect; inactive means no such curve, though single readings can be large or run the other way; tested in mouse RAW 264.7 cells; further: potency means the concentration at half of the fitted maximal effect; nearly all actives have a fitted effect of over 55% in size
HT1080-NT tox: kills 2HG-producing HT-1080-NT fibrosarcoma cells. HT-1080-NT fibrosarcoma viability, CellTiter-Glo ATP luminescence, 48 h. Potency, µM (titrated, usually from 46.1 µM), inactives show at the highest dose activity, negative = less viability, actives largely listed as cytotoxic. hit rate 1.6% among 360,000. AID 686970;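 further: NT is the 2HG producing partner of a matched IDH1 knockdown line; potency means the concentration at half of the fitted maximal effect; 0% = DMSO-treated cells and -100% = media-only wells without cells; nearly all actives have a fitted effect of over 55% in size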
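HT-1080-NT fibrosarcoma cells (2HG-overproducing), 750 cells/well in RPMI with 5% FBS, dosed after 2 h and incubated 48 h at 37C. CellTiter-Glo luminescence normalized to DMSO and no-cell wells; concentration-response curves fitted and classed.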
HT1080 IDH1KD tx: kills HT-1080 cells with IDH1 knockdown | HT-1080 IDH1 knockdown viability, ATP luminescence, 48 h | Potency, µM (top dose mostly 46.1 µM), inactives show at the highest dose activity, negative = toxicity, hits mostly cytotoxic | hit rate 2% among 360,000;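 further: potency means the concentration at half of the fitted maximal effect; 0% = DMSO wells and -100% = cell-free medium wells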
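% activity derives from luminescence (CellTiter-Glo), normalised to DMSO and no-cell wells. HT-1080-IDH1KD cells, 750/well, had 48 h compound exposure at 37 °C.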
IL-1B inflam inh: blocks inflammasome-driven IL-1 beta release; THP-1 LPS/ATP IL-1B secretion, AlphaLISA, 16 h; hits give low values; activity change, % at 57.5 µM; hit rate 4.7% among 360,000; AID 743279; in the data active means activity change below about -50%; inconclusive means mostly about -30% to -49%
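Secreted IL-1B measured by AlphaLISA bead assay after 16 h compound exposure of THP-1 cells; compounds (final up to 57.5 uM) added 1 h before LPS (250 ng/mL) and ATP (1.25 mM) stimulation; lower signal means less secretion.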
TDP1 cell noCPT: qHTS for Inhibitors of human tyrosyl-DNA phosphodiesterase 1 (TDP1): qHTS in cells in absence of CPT; Potency, µM (top dose mostly 46.2 µM), without a hit: top-dose activity change, negative = growth inhibition, actives largely listed as inhibitors; DT40 Tdp1-/- hTDP1 cells, no CPT, ATP luminescence, 48 h; hit rate 15% among 420,000; AID 686978, 2013; further: potency means the concentration at half of the fitted maximal effect; nearly all actives have a fitted effect of over 55% in size
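Cells were dispensed at 400 per well, compounds added by pin tool, plates incubated ≥48 hr at 37 °C, then CellTiter-Glo added for 30 min at room temperature before luminescence reading. Line: DT40 Tdp1-/- complemented with hTDP1; camptothecin omitted.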
* = called active by the depositor; ? = inconclusive; . = no result given; [ ] = remark or other dose. Rows were chosen to be rich in hits. Some 19% of all compounds tested hit in one or more screens of this group. Unless noted, the call rests on the fitted dose curve; in most records, active means well fitted curve in the direction sought with a large enough effect; inconclusive means small, poorly fitted or top-dose-only effect, or another doubt; inactive means no such curve, though single readings can be large; an effect the other way counts as inactive or inconclusive. Unless noted, on the % scale 0 is the no-effect control and ±100 the full control effect.

SMILES	DT40 TDP1 CPT	uPA generation	HT1080-NT tox	HT1080 IDH1KD tx	IL-1B inflam inh	TDP1 cell noCPT
CC(O)CNCCNCc1c(OCc2ccccc2)ccc2ccccc12 (centres undefined)	16µM*	?	18µM*	11µM*	-87*	23µM*
CSCc1ccc(C(=O)NC(C)c2ccc(-n3ccnc3)cc2)cc1 (centres undefined)	-1%	2%	5%	1%	3	-5%
Cn1c(=O)n(C)c2cc(N3CCCCC3)c(NC(=O)c3c(F)cccc3F)cc21	13µM*	.	.	.	.	26µM*
CCCCc1c(C)[nH]c(=S)[nH]c1=O	9%	-4%	4%	4%	0	2%
Cc1ccc(C(Sc2ccccc2)C(Cn2cncn2)C(=O)c2ccccc2)cc1 (centres undefined)	?	-5%	?	?	-29	23µM*
NC(CCC(=O)NC(CCSC(CC(=O)O)C(=O)O)C(=O)NCC(=O)O)C(=O)O (centres undefined)	-7%	.	.	.	.	-4%
COc1ccc2c(c1)C(=O)CC2	-6%	.	.	.	.	-2%
O=C1CCC/C=C/C[C@H](CC(=O)N(CCO)Cc2ccccc2)C(=O)N[C@@H](Cc2ccccc2)CO1	?	-10%	-5%	-1%	-9	21µM*
COC(=O)Oc1nsnc1N1CCOCC1	23µM*	5%	0%	0%	?	?
COC(=O)c1ccc2nc(-c3cccc(Cl)c3)c(Cc3cccc(Cl)c3)n2c1	4.6µM*	.	5%	-2%	6	?
CC(=O)c1ccc(NC(=O)CSc2nc3nn(-c4ccccc4)c(=O)c-3c3n2CCCCC3)cc1	26µM*	-5%	0%	-1%	0	16µM*
O=C(CNc1ccccc1OC(F)F)N1CCc2ccccc21	1%	-4%	1%	3%	7	-14%
CC(=O)N1CCc2c(sc3c2c(=O)n(CCc2ccccc2)c(=O)n3Cc2ccc(F)cc2)C1	18µM*	.	.	.	.	8.2µM*
O=C1c2cccc3cccc(c23)C(=O)N1CC1CCN(CC(O)COc2ccc3ccccc3c2)CC1 (centres undefined)	15µM*	?	18µM*	15µM*	-95*	12µM*
O=c1c(-c2cc(F)cc(F)c2)nc2cnc(N3CCOCC3)nc2n1C1CC1	-5%	.	.	.	.	-1%
O=C(COc1ccc(S(=O)(=O)NC2CCCCC2)cc1)N1CCN(c2cccc(Cl)c2)CC1	?	.	-3%[9.24 µM]	?	-26	16µM*
COc1cc(/C=N/N=C2/SCC(=O)N2c2ccc(O)cc2)ccc1O	9.2µM*	-4%	-5%	-1%	35	21µM*
COc1ccc(NC(=O)N2CCOCC2)cc1OC	6%	2%	8%	17%	8	3%
COc1cc(C2Sc3ccccc3NC3=C2C(=O)OC3)cc(OC)c1OC (centres undefined)	16µM*	-10%	-3%	?	36	?
CCc1cccc(NC(=O)CCc2c(C)nn(-c3ccc(N4CCCCC4)nn3)c2C)c1	-25%	-11%	-7%	-9%	0	?
N#CC1=C(SCC(=O)c2cc3ccccc3oc2=O)NC(=O)C(C#N)C12CCCC2 (centres undefined)	-16%	8%	-6%	0%	0	?
COc1ccc(CN2CCC3(CC2)c2ccccc2[C@@H](NC(=O)c2ccco2)[C@@H]3OC)c(O)c1	-8%[9.04 µM]	.	.	.	.	-15%
COc1ccc(Oc2nc3c(c(=O)n(C)c(=O)n3C)n2Cc2ccccc2)cc1	?	-3%	17%	20%	38	-29%
CC(C)(C)NC(=O)/C(=C/c1ccco1)c1ccccc1	-28%	3%	21%	10%	-4	-14%
C=CCNC(=S)NCC1COc2ccccc2O1 (centres undefined)	1%	2%	2%	4%	2	?
SMILES	DT40 TDP1 CPT	uPA generation	HT1080-NT tox	HT1080 IDH1KD tx	IL-1B inflam inh	TDP1 cell noCPT
O=C(c1cc2n(n1)C(C(F)(F)F)CC(c1ccco1)N2)N1CCc2ccccc2C1 (centres undefined)	?	18%	-19%	?	-8	18µM*
CCN(CC)c1nc2ccccc2c(N)c1-c1ccccc1	13µM*	-12%	?	?	-27	21µM*
CCOC(=O)c1c(Nc2ccc(OC)cc2)nnc(-c2ccccc2)c1-c1ccccc1	23µM*	.	.	.	.	23µM*
CCc1ccc(-c2nc(CN3CCC(C(=O)NCc4ccco4)CC3)c(C)o2)cc1	?	.	-2%	2%	?	?
Cc1noc(NS(=O)(=O)c2ccc(NC(=O)c3cc(F)c(F)c(F)c3F)cc2)c1C	-1%	-3%	1%	11%	9	-4%
CC(=O)NC1=C(N(C)C2CCS(=O)(=O)C2)C(=O)c2ccccc2C1=O (centres undefined)	8.2µM*	-18%	?	?	?	9.2µM*
O=C(Cc1ccc(Cl)cc1)NNC(=S)NC(=O)c1cccnc1	?	6%	12%	-1%	19	-24%
COc1ccccc1-n1c(SCc2cc(=O)oc3cc(O)ccc23)nc2ccccc2c1=O	23µM*	5%	-6%	-4%	7	?
COc1cccc(N2[C@@H](CC(=O)O)c3ccc(/C=C/C(=O)O)cc3S2(=O)=O)c1	-27%	6%	0%	12%	21	-27%
Cc1ccc2cc(C#N)c(N3CCCN(S(=O)(=O)c4ccccc4)CC3)nc2c1C	-9%	.	-6%	-16%	22	-13%
CC1OC(OC2C(CO)OC(OC3C(CO)OC(O)C(O)C3O)C(O)C2O)C(O)C(O)C1NC1C=C(CO)C(O)C(O)C1O (centres undefined)	-10%	.	.	.	.	-2%
Cc1noc(C)c1COc1ccccc1C(=O)N1CCN(S(=O)(=O)c2ccc(C(C)C)cc2)CC1	?	.	-4%	0%	-17	16µM*
CCCCCCn1c(=O)n2n(c1=O)C[C@]1(OC(=O)NC3CCCC3)CN(S(=O)(=O)c3ccc(C)cc3)C[C@]1(O)C2	?	.	?	?	-11	23µM*
CCN(CC(=O)NCc1ccc(Cl)cc1)C(=O)c1ccc2cc(OC)ccc2c1	?	2%	1%	-20%	-9	13µM*
COc1ccc(C(=O)CSc2nnc(CN3CCCCC3)n2-c2ccc(F)cc2)cc1	21µM*	3%	11%	-2%	0	13µM*
Cc1cc2nc3c(c(C(F)(F)F)n2n1)CCCC3	1%	.	6%	20%	21	-2%
